# Screening data deposited in PubChem by National Center for Advancing Translational Sciences (NCATS).
# In the library only some 2.3% were active in any assay of this set; here they are far more common.
# IL-2 act = qHTS of IL-2 Activators | IL-2 activation reporter assay, cell-based qHTS; stimulated with anti-CD3/CD4/CD28 beads; in transgenic mouse T cells | activation, % (series mostly up to about 46 µM) | 360,000 compounds, 0.065% hits; in the data active = activation above about 50%; inconclusive = mostly about 30% to 49%; also: 0% is about no effect
#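 Readout is EGFP and DsRed signal by fluorescent plate cytometry after 18 h at 37 degrees C. Transgenic mouse T cells (750/well) received compound for 60 min before bead stimulation (anti-CD3, anti-CD4, anti-CD28); memory T cells served as non-tolerant control.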
# Nrf2 ARE act = qHTS of Nrf2 Activators; 410,000 compounds, 0.31% hits; AREc32 ARE-luciferase reporter (MCF7-derived line), luminescence, 24 h; AID 624171, 2012; Potency, µM (series often up to 46.1 µM), inactives show at the top dose activation, usual class: activators; also: potency is read from the fitted curve at half-maximal effect; % of control where 0% means no effect; nearly all actives have a fitted effect of over 65% in size
#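 For detection, Steady-Glo was added and plates sat 30 min at RT; before that, AREc32_Fluc cells grown overnight in OPTI-MEM/5% FBS had been treated with 23 nL compound for 24 hr at 37 deg C.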
# A549 viability = Nrf2 qHTS screen for inhibitors: counterscreen for cytotoxicity. Potency, µM (doses to about 46 µM), for inactives: at the top dose activity change, negative = cytotoxicity, hits mostly inhibitors. A549 ARE-Fluc cells, CellTiter-Fluor viability, 18-24 h. AID 504648, 2011. 390,000 compounds, 0.16% hits; also: potency is read from the fitted curve at half-maximal effect; % is scaled to controls: 0 for no effect and ±100 for the full control effect
#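 A549 ARE_Fluc cells in 5% FBS OPTI-MEM were exposed to compounds in concentration-response for 18-24 h at 37 deg C. Viability was read by CellTiter-Fluor fluorescence (Ex 405/Em 525) after 30 min, before the luciferase read.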
# Nrf2 inh = Nrf2 qHTS screen for inhibitors. Potency, µM (top dose mostly 46 µM), inactives show at the highest dose activity change, negative = inhibition, usual class: inhibitors. 360,000 compounds, 2.1% hits. A549 ARE-Fluc reporter, luciferase luminescence, 18-24 h; also: potency is read from the fitted curve at half-maximal effect; % is scaled to controls: 0 for no effect and ±100 for the full control effect; nearly all actives have a fitted effect of over 60% in size
#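 Nrf2 function is reported as luminescence of an ARE-controlled luciferase in A549 cells. Compounds were tested at several concentrations, and a CellTiter-Fluor read on the same wells flagged cytotoxicity.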
# An asterisk follows results filed as active; u = inconclusive; x = no result given. Unless noted, calls follow the shape of the dose curve; as a rule, active = well fitted curve in the direction sought with a large enough effect; inconclusive = small, poorly fitted or top-dose-only effect, or another doubt; inactive = no such curve, though single readings can be large; an effect the other way counts as inactive or inconclusive.
SMILES,IL-2 act,Nrf2 ARE act,A549 viability,Nrf2 inh
O=C(NC(Nc1nc2ccc([N+](=O)[O-])cc2s1)(C(F)(F)F)C(F)(F)F)c1cccnc1,-0.7,-1.4%,7.31µM*,5.8µM*
CCC(C(=O)NCCc1ccc(C)cc1)n1nc(C)c2c(C)n(-c3ccccc3)nc2c1=O (configuration not stated),-1.1,-0.6%,-18.5%,16.4µM*
Cc1ccc(-c2nc3sccn3c2Nc2ccccc2C)cc1,x,7.2%,1.8%,-3.6%
Cc1cc(C)cc(NC(=O)C2CCN(S(=O)(=O)c3ccc4c(c3)NC(=O)C(C)S4)CC2)c1 (configuration not stated),-4.7,0.6%,-16.4%,-15.8%
CCOc1ccc(-c2nn3c(-c4cc(-c5ccccc5)n[nH]4)nnc3s2)cc1,x,x,3.9%,-18.9%
O=C1/C(=C/c2ccccc2Cl)SC(=S)N1CCCC(=O)N(CCO)c1ccccc1,-1.9,3.6%,-12.2%,16.4µM*
Cc1ccc(C(=O)NCC(=O)OCc2cc(=O)n3c(C)csc3n2)cc1,x,4.2%,-4.4%,u
COc1cc(-c2nc3ccccc3s2)ccc1O,-0.1,6.31µM*,-8.2%,18.4µM*
CCCn1c(CNc2ccccc2O)nc2ccccc21,-0.3,14.1µM*,-6.1%,13.9%
CCOc1cc(C=O)cc(N=Nc2cccc([N+](=O)[O-])c2)c1O,-2.4,10µM*,-11.6%,3.3%
O=C1C2CC=CCC2C(=O)N1Cc1ccccc1 (configuration not stated),0.7,0.1%,10.9%,12.8%
CC1=CC2C(C(O)CC3(C)C2CC(C)C32OCOC23COCO3)C2(C)C/C(=C\O)C(=O)C=C12 (configuration not stated),-5.6,-2.6%,u,20.6µM*
Cc1ccc(C)c(N2CCN(C(=O)C3CCCN(c4ncnc5c4nc4n5CCCCC4)C3)CC2)c1 (configuration not stated),-2.0,-0.5%,-17.7%,14.6µM*
COc1ccc(CCNC(=O)CCc2c(C)nc3cc(-c4cccc(F)c4)nn3c2C)cc1OC,x,-0.2%,0.2%,-12.6%
CCOc1cc2[nH]c(=O)n(CCCCC(=O)N3CCN(c4ccccc4)CC3)c(=O)c2cc1OCC,x,-0.9%,1.4%,x
COc1ccc(C(=O)Nc2ccc3oc(-c4cccnc4)nc3c2)cc1OC,0.0,0.1%,-3.3%,13µM*
N#Cc1cccc(NS(=O)(=O)c2ccc3c(c2)CCC(=O)N3)c1,x,x,1.8%,0.0%
O=C(CSc1nncn2c1cc1sccc12)Nc1ccccc1C(F)(F)F,x,1.6%,12.7%,20.6µM*
O=c1[nH]c2cc3ccccc3cc2nc1-c1nnnn1C1CCCC1,4.8,5.2%,x,x
Cc1ccc(-c2noc(CN(C3CCCCC3)S(=O)(=O)c3ccc(Cl)cc3)n2)cc1,x,-1.0%,10.4%,-6.4%
N#Cc1ccccc1NC(=O)C(=O)NCC(c1ccc2c(c1)OCO2)N1CCOCC1 (configuration not stated),x,0.5%,8.8%,x
O=C(NCc1ccccc1Cl)c1ccc2c(c1)N(Cc1ccccc1)C(=O)c1ccccc1S2,x,-0.4%,12.9%,x
O=C(c1ccc2ncsc2c1)N1CCN(c2ccccc2Cl)CC1,-1.1,2.2%,7.0%,2.7%
COc1ccc(CCNS(=O)(=O)c2ccc(N3CCCCS3(=O)=O)cc2)cc1,x,0.2%,-3.9%,x
O=C(Cn1sc2ccccc2c1=O)NC12CC3CC(CC(C3)C1)C2,-7.8,12.6µM*,-1.5%,14.6%
SMILES,IL-2 act,Nrf2 ARE act,A549 viability,Nrf2 inh
Cc1nc(N2CCC(C)CC2)c2c(C)c(C(=O)Nc3ccc(C(F)(F)F)cc3)sc2n1,-3.2,-0.3%,u,20.6µM*
CCSc1nnc(NC(=O)NCC(F)(F)F)s1,-0.1,9.1%,-3.5%,-17.3%
COc1ccccc1C(=O)NCCC(=O)Nc1ccc(S(=O)(=O)N2CCC(C)CC2)cc1,-0.4,-0.3%,-12.9%,11.6µM*
Cc1cc(N2CCOCC2)n2nc(C)c(-c3ccccc3Cl)c2n1,-1.0,0.4%,u,16.4µM*
Cc1cccc(N2CCN(C(=O)C(NS(=O)(=O)c3cccs3)c3ccccc3)CC2)c1C (configuration not stated),-1.7,-0.1%,-14.1%,9.2µM*
CCCC(NC(=S)NCC1CCCO1)C12CC3CC(CC(C3)C1)C2 (configuration not stated),-2.2,-0.4%,7.3%,14.6µM*
O=C(CCc1ccccc1)NNC(=S)NC(=O)c1ccc(Cl)cc1,0.0,2.3%,-23.7%,20.6µM*
CCOC(=O)/C=C/c1cc(F)c(S(=O)(=O)N2CCN(S(=O)(=O)c3ccc4c(c3)OCCO4)CC2)cc1F,x,x,0.7%,6.8%
COc1cccc(CN(C)C(=O)c2cccc(S(=O)(=O)N3CCN(Cc4ccccc4)CC3)c2)c1OC,-7.7,0.0%,-16.7%,10.3µM*
O=C(NNC(=O)c1cc(-c2ccccc2)nc2ccccc12)c1csc(N2CCOCC2)n1,-3.2,1.3%,-9.7%,-3.5%
O=C(CCCN1C(=O)/C(=C/c2ccc3c(c2)OCO3)SC1=S)Nc1cccc(C(=O)O)c1,-0.3,0.1%,5.7%,10.3µM*
COC(=O)c1ccccc1NC(=O)CCC(=O)N1CC(C)Sc2ccccc21 (configuration not stated),x,5.4%,19.3%,-8.7%
CC(C)Oc1ccccc1/C=N/Nc1ccccc1[N+](=O)[O-],0.4,10µM*,-1.6%,15.1%
CO[C@@]12[C@@H]3N[C@@H]3CN1C1=C(C(=O)C(N)=C(C)C1=O)[C@@H]2COC(N)=O,0.1,3.2%,u,10.3µM*
O=c1[nH]c2cc([N+](=O)[O-])c(NCCO)c([N+](=O)[O-])c2[nH]1,0.0,0.7%,13µM*,-13.3%
Cc1cccc(-c2nc(CSCC(=O)N3CCN(c4ccccc4)CC3)c(C)o2)c1,x,0.0%,-10.1%,23.1µM*
Cc1cc(C)n(-c2ccc(C(=O)Nc3cccc(S(=O)(=O)N(C)C)c3)cc2)n1,-2.7,-0.5%,-14.5%,18.4µM*
O=S(=O)(c1c(Cl)cc(Br)cc1Cl)N1CCN(C(=S)NC2CC2)CC1,-0.7,2.5%,-19.7%,11.6µM*
COCCNc1cc(N2CCN(C3CCCCC3)CC2)c2noc3c2c1C(=O)c1ccccc1-3,x,-0.4%,0.8%,3.0%
COc1ccc(S(=O)(=O)N2CCCCC2)cc1N(C)S(=O)(=O)c1ccccc1,-3.9,0.2%,13.4%,-6.1%
FC(F)(F)c1cccc(Nc2cc(-c3ccccc3)nc3ncnn23)c1,0.6,-0.6%,16.8%,-15.2%
O=C(c1ccc(COc2ccc(Cl)cc2)o1)N1CCN(Cc2ccc3c(c2)OCO3)CC1,-1.1,3.3%,-20.0%,23.1µM*
Cc1ccc2nc3sc(C(=O)NCc4ccco4)c(N)c3cc2c1,167.5*,0.1%,-10.1%,u
CCOc1ccc(CCNC(=O)c2cc3sc(CC)cc3n2C)cc1OCC,x,0.9%,0.3%,18.4µM*
CCOC(=O)c1cc(-c2ccccc2)n(-c2cccc(C(=O)N(CC)c3ccccc3)c2)c1C,x,0.6%,u,x
O=C1CCc2cc([S+](=O)([O-])NC3CCOCC3)ccc2N1,x,x,0.0%,0.0%
COc1ccccc1OC(C)C(=O)Nc1nc(-c2ccc(S(=O)(=O)N3CCOCC3)cc2)cs1 (configuration not stated),-0.5,0.3%,u,4.4%
CCOc1ccc(-n2c(C)nc3cc(C(=O)NC4CCCC4)ccc32)cc1,x,0.2%,-0.1%,x
